# Assay outcomes as filed in PubChem BioAssay.
# aGlu spleen mod: qHTS Assay for Inhibitors and Activators of Human alpha-Glucosidase From Spleen Homogenate; Lysosomal alpha-glucosidase (Homo sapiens), P10253; actives 0.006% (n = 240,000); AID 2112, 2009; Potency, µM (series often up to 79.9 µM), for the others: at the highest dose activity change, negative = inhibition, usual class: inhibitors; human spleen homogenate, 4-MU-alpha-glucoside fluorescence;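 note: potency is the fitted concentration of half-maximal effect; 0% = enzyme with vehicle and -100% = no enzyme basal signal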
#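 Enzyme source: human spleen homogenate, 1 ug/well. Buffer 50 mM citric acid/K phosphate pH 5.0, 0.01% Tween-20. 4-MU-alpha-glucoside 1 mM; 37 C x 40 min; NaOH/glycine stop; fluorescence.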
# GAA inhib: qHTS Assay for Inhibitors of Human alpha-Glucosidase as a Potential Chaperone Treatment of Pompe Disease; actives 0.005% (n = 200,000); Potency, µM (highest dose often 76.9 µM), for the others: at the highest dose activity change, negative = inhibition, most hits filed as inhibitors; Lysosomal alpha-glucosidase (Homo sapiens), P10253; purified human GAA, 4-MU-alpha-glucoside fluorescence;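 note: potency is the fitted concentration of half-maximal effect; plate controls were uninhibited enzyme wells for no effect and no-enzyme background for full effect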
#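 AC50 values come from Hill fits of compound titrations (up to 77 uM) against 4 nM human enzyme. Substrate 4-methylumbelliferyl-alpha-D-pyranoside at 400 uM, pH 5.0 citrate buffer, 20 min room temperature; fluorescence Ex 365/Em 440 after alkaline stop.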
# GLA inh pH 4.5: qHTS Assay for Inhibitors of Human alpha-Galactosidase at pH 4.5. Alpha-galactosidase A (Homo sapiens), P06280. 230,000 tested, under 10 active. purified enzyme, 4-MU-alpha-Gal fluorescence, pH 4.5. AID 1467, 2008. activity change, negative = inhibition, % at 105 µM;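 note: 0% = full activity with enzyme and -100% = basal without enzyme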
# Target sequence (P06280 whole entry, looked up): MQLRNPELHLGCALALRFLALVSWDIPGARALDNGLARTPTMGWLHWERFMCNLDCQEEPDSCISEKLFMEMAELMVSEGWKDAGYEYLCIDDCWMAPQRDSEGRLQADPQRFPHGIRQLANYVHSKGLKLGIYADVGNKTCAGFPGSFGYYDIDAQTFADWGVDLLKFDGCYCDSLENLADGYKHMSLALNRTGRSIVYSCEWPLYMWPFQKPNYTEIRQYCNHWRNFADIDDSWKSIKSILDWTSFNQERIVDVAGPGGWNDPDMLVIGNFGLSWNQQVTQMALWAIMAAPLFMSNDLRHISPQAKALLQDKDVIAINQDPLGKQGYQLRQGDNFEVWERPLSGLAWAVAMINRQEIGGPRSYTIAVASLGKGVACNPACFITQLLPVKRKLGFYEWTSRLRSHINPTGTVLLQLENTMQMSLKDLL
# GLA spleen mod: qHTS Assay for Inhibitors and Activators of Human alpha-Galactosidase From Spleen Homogenate | human spleen homogenate, 4MU-alpha-Gal fluorescence, 40 min | Potency, µM (titrated, usually from 80 µM), inactives show at the top dose activity change, negative = inhibition, hits mostly inhibitors | actives 0.008% (n = 240,000);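 note: potency is the fitted concentration of half-maximal effect; 0% = enzyme with vehicle and -100% = no enzyme basal signal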
#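 Fluorogenic readout (Ex 365/Em 440 nm) of 4-methylumbelliferone released from 1 mM 4-MU-alpha-galactoside by spleen homogenate, 40 min at 37C, pH 5.0. Data normalized to no-enzyme and enzyme controls; Hill-equation AC50 from compound titrations.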
# GAA glycogen: qHTS Assay for Inhibitors and Activators of Human alpha-Glucosidase Cleavage of Glycogen. Lysosomal alpha-glucosidase (Homo sapiens), P10253. recombinant GAA, glycogen substrate, Amplex Red glucose oxidase fluorescence. Potency, µM (top dose mostly 76.4 µM), for inactives: at the top dose activity change, negative = inhibition, hits mostly inhibitors. actives 0.38% (n = 300,000);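 note: potency is the fitted concentration of half-maximal effect; 0% = full enzyme reaction and -100% = no-enzyme basal signal; the screen sought inhibitors and activators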
#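 qHTS, 1536-well; enzyme 4 nM final; cpd up to 77 uM; substrate bovine liver glycogen 30 ug; 50 mM citrate/phosphate pH 5.0, 0.01% Tween-20; 37 C, 40 min; Amplex Red detection 45 min RT; Hill fit → AC50.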
# Active calls of the source: *; ? = inconclusive; · = not tested or not shown; [ ] = another dose, or the depositor's remark. Shown are actives, neighbours in structure and some others; about 0.4% of the full set was active somewhere. Calls come from the whole dose curve; as a rule, active = well fitted curve in the direction sought with a large enough effect; inconclusive = small, poorly fitted or top-dose-only effect, or another doubt; inactive = no such curve, though single readings can be large; an effect the other way counts as inactive or inconclusive.
SMILES,aGlu spleen mod,GAA inhib,GLA inh pH 4.5,GLA spleen mod,GAA glycogen
CCOC(=O)c1c(/N=C/c2ccc(OC)cc2O)sc2c1CCN(C)C2,-1%,·,-7,2%,7%
COc1ccc(S(=O)(=O)Nc2ccc(O)c3ccccc23)cc1,6%,5%,-6,-4%,9.9µM*
O=C(NNc1nc2cc3c(cc2s1)OCCO3)c1ccc(F)cc1,2%,-7%,-5,-5%,24%
Cc1ccc(Nc2nc(-c3c(C)nc4ccccn34)cs2)cc1,6%,-7%,-7,9%,28µM*
COc1ccc(Nc2nc3c([nH]2)c(=O)[nH]c(=O)n3C)cc1,-4%,-2%,7,3%,10µM*
CCCN1Cc2cccc(C(=O)Nc3ccc(OC)cc3OC)c2C1=O,·,·,·,·,16%[76.3 µM]
CC(/C=C/c1cccc(Oc2ccc(F)cc2)c1)N(O)C(N)=O (centres undefined),-3%,·,-4,-9%,·
CCCOc1ccc(-c2nc(C#N)c(NCCCn3ccnc3)o2)cc1,8%,3%,-1,3%,31µM*
CCN(CC)C(=O)c1c(NC(=O)c2ccccc2F)sc2c1CCC(C(C)(C)C)C2 (centres undefined),·,·,·,·,3%[76.3 µM]
Cc1ccc(C(=O)N2CCN(CCc3ccncc3)CC2)cc1,·,·,·,·,17%[76.3 µM]
COc1ccc(Cn2nnnc2C(c2cccs2)N2CCN(c3ccccc3)CC2)cc1 (centres undefined),-4%,-6%,-4,-2%,0%
Oc1[nH]c2ccccc2c1C=Nc1ccc2c(c1)OCCO2,-10%,-3%,-7,-10%,32µM*
CC(=O)c1cccc(NS(=O)(=O)c2cccc(S(=O)(=O)c3ccc(Br)cc3)c2)c1,·,·,·,·,-19%[76.3 µM]
Oc1ccccc1OCc1nc2ccccc2s1,0%,-9%,-2,0%,-30%
COc1ccc(C2c3sc(=O)[nH]c3SCC2C(N)=O)cc1 (centres undefined),8%,·,-3,5%,?
CCOC(=O)c1c(C)[nH]c2c1cc(O)c1ccccc12,-1%,0%,-22,3%,16µM*
COC(=O)C1=C(C)NC(C)=C(C(=O)OCCCN2CCC(c3ccccc3)(c3ccccc3)CC2)[C@H]1c1cccc([N+](=O)[O-])c1,-1%,·,-17,10%,·
Oc1ccc2ccccc2c1C1Nc2cccc3cccc(c23)N1,-1%,-4%,2,1%,10µM*
Cc1ccccc1-c1noc(-c2ccc(NCc3ccco3)c([N+](=O)[O-])c2)n1,·,·,·,·,-5%[76.3 µM]
COc1ccc(N(CC(=O)Nc2cccc(C(C)=O)c2)S(=O)(=O)c2ccccc2)c(OC)c1,·,·,·,·,-3%[76.3 µM]
COc1cc(C2C3=C(CCCC3=O)Nc3[nH]n(-c4ccccc4)c(=O)c32)ccc1O (centres undefined),-12%,3%,-20,?,28µM*
OCCCNC(=S)Nc1ccc(Nc2ccccc2)cc1,1%,-8%,3,-3%,14µM*
N#C/C(=C\c1cc(O)c(O)c(O)c1)C(N)=O,?,·,-11,-30%,5µM*
CC(=O)N1CCN(c2ccc(NCc3ccc(C)s3)cc2)CC1,-7%,-2%[15.4 µM],2,-3%,16µM*
O=C1c2cccc3cccc(c23)C(=O)N1CC1CCN(CC(O)COc2ccc3ccccc3c2)CC1 (centres undefined),-16%,-1%,5,-8%,25µM*
SMILES,aGlu spleen mod,GAA inhib,GLA inh pH 4.5,GLA spleen mod,GAA glycogen
Cc1ccccc1Nc1c(N)c(=O)oc2ccccc12,-4%,3%,-7,-2%,18µM*
O=S(=O)(NCc1ccco1)c1ccc(S(=O)(=O)N2CCCC2)cc1,3%,?,-6,-18%,35µM*
C=CCOC(=O)Nc1c(C(=O)OC)[nH]c2ccccc12,-12%,-3%,6,-5%,-1%
N#Cc1c(/N=C/C=C/c2ccccc2)sc2c1CCCC2,-20%,2%,?,-3%,12µM*
NNc1ccc2nnc(C(F)(F)C(F)(F)C(F)(F)F)n2n1,4%,8%,6,5%,32µM*
COC(=O)c1[nH]c2ccc(F)cc2c1NS(=O)(=O)c1ccc(F)c(C)c1,-1%,-1%,1,-3%,-9%
CCCOc1ccc(/C=C/C(=O)Nc2sc(C)c(C)c2C(=O)OCC)cc1OC,·,·,·,·,-14%[76.3 µM]
c1cncc(CNc2ccc3c(c2)OCO3)c1,-2%,-4%,7,4%,18µM*
